Activity remaining data for 15 compounds are collected here from PubChem BioAssay.

Molecules are shown by their SMILES. A number with no mark means an inactive call. The rule behind the calls is not given here.

The test system of this test is Aerobactin synthetase IucA (Klebsiella pneumoniae hvKP1). The test can be described thus: IucA enzyme inhibition, primary screen, biochemical, Spectrum library (AID 1346200).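 Note: 100% = wells without compound and 0% = wells lacking enzyme.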 To be noted: malachite green pyrophosphate, A620, at 8 µM, hits give low values.
Take `Cc1cccc(C(=O)O)c1O`: the activity remaining is 91.3%.

Consider `O=C(O)c1ccccc1`, for which the activity remaining was 115%.

In the case of `COc1cnc(NS(=O)(=O)c2ccc(N)cc2)nc1`, the activity remaining was 113%.

Take `O=C(O)CCCCC1SCC2NC(=O)NC21` (stereo not given): the activity remaining is 121%.

With `COc1cc(C(=O)O[C@H]2CC[C@@]3(C)[C@@H]4CC[C@H]5[C@]6(O)C[C@H](O)[C@@]7(O)[C@@H](CN8C[C@@H](C)CC[C@H]8[C@@]7(C)O)[C@]6(O)C[C@@]53OC24O)cc(OC)c1OC`, the activity remaining is 123%.

For the compound `CC1=CC2C(C(C)C)CCC(C)(O)C2CC1` (stereo not given), the activity remaining was 89.3%.

Consider `CCCc1nn(C)c2c(=O)[nH]c(-c3cc(S(=O)(=O)N4CCN(C)CC4)ccc3OCC)nc12`, for which the activity remaining was 97%.

On to `CCCCc1nc(Cl)c(CO)n1Cc1ccc(-c2ccccc2-c2nn[nH]n2)cc1`, for which the activity remaining is 110%.

Regarding `C[C@]12CCC(=O)C=C1CCC1C2C(=O)C[C@@]2(C)C1CC[C@]2(O)C(=O)CO` (stereo not given in full), the activity remaining was 111%.

With `O=C1C[C@@H](c2ccc(O)cc2)Oc2cc(O)cc(O)c21`, the activity remaining is 95.7%.

`CC(C)c1c(O)ccc2c1CCC1[C@@](C)(CO)CCC[C@]21C` (stereo not given in full): the activity remaining was 101%.

For the compound `Cc1ccc2c(Cl)cc(Cl)c(O)c2n1`, the activity remaining was 85.6%.

For the compound `COC(=O)[C@@H]1OC(=O)C2OC23[C@@]1(C)CCC1[C@]2(C)C(C[C@H](O)[C@]13C)C(C)(C)[C@H](OC(C)=O)C[C@@H]2OC(C)=O` (stereo not given in full), the activity remaining is 111%.

In the case of `NC(=O)NC1NC(=O)NC1=O` (stereo not given), the activity remaining was 113%.

As to `O=C(/C=C/C(=O)Oc1ccccc1C(=O)O)Oc1ccccc1C(=O)O`, the activity remaining was 92%.
